Source: the supplement of paper PMC11732987, “Enantioselective OTUD7B fragment discovery through chemoproteomics screening and high-throughput optimisation” (Communications Chemistry, 2025)

Experiments:
Assay in all cases: log2 ratio of Biotin-Ahx-Ub-VS probe labelling (fragment/DMSO); higher = less target engagement (more negative = stronger competition), active = hit call of the paper (q ≤ 0.05, log2 ratio ≤ -1)
Conditions in all cases: compound concentration: 200 uM; treatment time: 3 h
[1] = target: USP34 (UniProt Q70CQ2)
Method in brief: (§1)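 The table lists average log2 ratios of fragment over vehicle, from an unpaired t-test on global-median-normalised Spectronaut label-free quantities. Proteins with ≥2 unique peptides were used. Samples were HEK293T lysate (495 µg) treated in triplicate with fragment at 200 µM or vehicle for 3 h, then with Biotin-Ahx-Ub-VS (0.5 µM final) for 1 h, with labelled DUBs NeutrAvidin-enriched and run by diaPASEF LC-MS/MS.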

[2] = target: T1, USP36 (UniProt Q9P275)
T1 sequence (whole entry): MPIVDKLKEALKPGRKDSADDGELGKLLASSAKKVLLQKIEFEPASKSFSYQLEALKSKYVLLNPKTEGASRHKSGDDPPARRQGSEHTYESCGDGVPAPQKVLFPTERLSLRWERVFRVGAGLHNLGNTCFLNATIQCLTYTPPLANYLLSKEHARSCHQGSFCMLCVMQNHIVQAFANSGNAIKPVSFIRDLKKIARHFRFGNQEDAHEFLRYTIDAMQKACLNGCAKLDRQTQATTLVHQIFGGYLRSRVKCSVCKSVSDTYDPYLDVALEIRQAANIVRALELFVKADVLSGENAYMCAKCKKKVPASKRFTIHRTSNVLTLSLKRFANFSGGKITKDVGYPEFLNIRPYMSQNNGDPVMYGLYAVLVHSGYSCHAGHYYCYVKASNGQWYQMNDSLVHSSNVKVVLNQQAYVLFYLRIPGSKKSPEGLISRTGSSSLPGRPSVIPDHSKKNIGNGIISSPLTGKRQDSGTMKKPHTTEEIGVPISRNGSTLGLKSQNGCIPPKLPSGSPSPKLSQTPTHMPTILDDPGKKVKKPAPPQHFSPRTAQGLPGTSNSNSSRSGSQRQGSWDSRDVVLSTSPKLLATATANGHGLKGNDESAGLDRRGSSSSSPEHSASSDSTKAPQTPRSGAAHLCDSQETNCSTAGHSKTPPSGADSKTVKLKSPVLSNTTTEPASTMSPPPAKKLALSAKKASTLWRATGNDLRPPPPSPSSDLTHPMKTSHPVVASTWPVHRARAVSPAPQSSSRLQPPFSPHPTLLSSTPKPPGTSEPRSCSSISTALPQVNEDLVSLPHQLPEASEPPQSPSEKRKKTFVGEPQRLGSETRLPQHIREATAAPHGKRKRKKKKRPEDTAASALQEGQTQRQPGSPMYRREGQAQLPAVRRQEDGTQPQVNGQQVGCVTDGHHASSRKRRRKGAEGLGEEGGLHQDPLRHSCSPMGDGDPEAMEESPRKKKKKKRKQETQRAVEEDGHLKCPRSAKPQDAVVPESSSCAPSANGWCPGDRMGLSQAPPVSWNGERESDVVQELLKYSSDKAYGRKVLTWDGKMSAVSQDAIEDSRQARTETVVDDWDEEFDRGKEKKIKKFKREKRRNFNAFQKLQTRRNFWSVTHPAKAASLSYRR
Method in brief: as §1

[3] = target: T2, USP38 (UniProt Q8NB14)
T2 sequence (whole entry): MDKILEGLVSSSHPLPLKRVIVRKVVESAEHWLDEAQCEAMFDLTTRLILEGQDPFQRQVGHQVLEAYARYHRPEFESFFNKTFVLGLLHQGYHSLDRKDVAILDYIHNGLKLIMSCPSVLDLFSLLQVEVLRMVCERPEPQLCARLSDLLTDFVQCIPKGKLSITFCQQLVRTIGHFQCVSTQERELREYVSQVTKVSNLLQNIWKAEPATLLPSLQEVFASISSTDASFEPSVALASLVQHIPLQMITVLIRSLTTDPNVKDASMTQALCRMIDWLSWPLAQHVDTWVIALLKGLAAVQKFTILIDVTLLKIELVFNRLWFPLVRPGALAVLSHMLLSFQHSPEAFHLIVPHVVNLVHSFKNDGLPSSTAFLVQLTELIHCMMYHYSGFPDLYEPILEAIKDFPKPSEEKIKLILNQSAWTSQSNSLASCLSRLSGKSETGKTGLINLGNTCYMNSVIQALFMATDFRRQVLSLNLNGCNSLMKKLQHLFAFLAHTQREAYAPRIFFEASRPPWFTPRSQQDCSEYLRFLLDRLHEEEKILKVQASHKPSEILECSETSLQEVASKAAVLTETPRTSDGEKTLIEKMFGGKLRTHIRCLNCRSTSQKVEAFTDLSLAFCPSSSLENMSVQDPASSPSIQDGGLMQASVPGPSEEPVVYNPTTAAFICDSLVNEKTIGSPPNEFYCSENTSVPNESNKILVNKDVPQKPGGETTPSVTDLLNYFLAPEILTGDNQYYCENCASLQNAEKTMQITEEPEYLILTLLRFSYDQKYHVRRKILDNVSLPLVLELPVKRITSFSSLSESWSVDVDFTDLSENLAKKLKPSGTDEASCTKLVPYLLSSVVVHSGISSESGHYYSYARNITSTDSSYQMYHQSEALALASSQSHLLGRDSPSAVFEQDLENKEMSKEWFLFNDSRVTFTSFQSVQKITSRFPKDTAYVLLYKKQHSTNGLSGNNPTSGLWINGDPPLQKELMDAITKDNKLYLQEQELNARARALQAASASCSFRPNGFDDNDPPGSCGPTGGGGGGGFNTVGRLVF
Method in brief: as §1

[4] = target: T3, USP39 (UniProt Q53GS9)
T3 sequence (whole entry): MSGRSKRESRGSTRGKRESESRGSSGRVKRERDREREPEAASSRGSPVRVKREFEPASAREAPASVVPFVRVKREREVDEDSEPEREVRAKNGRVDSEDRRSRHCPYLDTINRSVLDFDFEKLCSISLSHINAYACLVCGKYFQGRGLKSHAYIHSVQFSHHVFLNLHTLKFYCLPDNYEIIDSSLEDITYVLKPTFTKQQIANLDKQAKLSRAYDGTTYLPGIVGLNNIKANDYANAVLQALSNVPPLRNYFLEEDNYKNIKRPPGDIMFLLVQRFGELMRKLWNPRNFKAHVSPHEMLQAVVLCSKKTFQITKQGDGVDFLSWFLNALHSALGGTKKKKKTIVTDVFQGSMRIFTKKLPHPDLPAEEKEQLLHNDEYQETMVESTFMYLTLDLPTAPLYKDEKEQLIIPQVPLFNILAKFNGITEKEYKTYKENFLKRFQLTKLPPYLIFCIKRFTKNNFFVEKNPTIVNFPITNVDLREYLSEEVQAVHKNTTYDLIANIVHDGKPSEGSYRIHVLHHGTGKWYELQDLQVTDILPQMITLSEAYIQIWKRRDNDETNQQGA
Method in brief: as §1

[5] = target: T4, USP4 (UniProt Q13107)
T4 sequence (whole entry): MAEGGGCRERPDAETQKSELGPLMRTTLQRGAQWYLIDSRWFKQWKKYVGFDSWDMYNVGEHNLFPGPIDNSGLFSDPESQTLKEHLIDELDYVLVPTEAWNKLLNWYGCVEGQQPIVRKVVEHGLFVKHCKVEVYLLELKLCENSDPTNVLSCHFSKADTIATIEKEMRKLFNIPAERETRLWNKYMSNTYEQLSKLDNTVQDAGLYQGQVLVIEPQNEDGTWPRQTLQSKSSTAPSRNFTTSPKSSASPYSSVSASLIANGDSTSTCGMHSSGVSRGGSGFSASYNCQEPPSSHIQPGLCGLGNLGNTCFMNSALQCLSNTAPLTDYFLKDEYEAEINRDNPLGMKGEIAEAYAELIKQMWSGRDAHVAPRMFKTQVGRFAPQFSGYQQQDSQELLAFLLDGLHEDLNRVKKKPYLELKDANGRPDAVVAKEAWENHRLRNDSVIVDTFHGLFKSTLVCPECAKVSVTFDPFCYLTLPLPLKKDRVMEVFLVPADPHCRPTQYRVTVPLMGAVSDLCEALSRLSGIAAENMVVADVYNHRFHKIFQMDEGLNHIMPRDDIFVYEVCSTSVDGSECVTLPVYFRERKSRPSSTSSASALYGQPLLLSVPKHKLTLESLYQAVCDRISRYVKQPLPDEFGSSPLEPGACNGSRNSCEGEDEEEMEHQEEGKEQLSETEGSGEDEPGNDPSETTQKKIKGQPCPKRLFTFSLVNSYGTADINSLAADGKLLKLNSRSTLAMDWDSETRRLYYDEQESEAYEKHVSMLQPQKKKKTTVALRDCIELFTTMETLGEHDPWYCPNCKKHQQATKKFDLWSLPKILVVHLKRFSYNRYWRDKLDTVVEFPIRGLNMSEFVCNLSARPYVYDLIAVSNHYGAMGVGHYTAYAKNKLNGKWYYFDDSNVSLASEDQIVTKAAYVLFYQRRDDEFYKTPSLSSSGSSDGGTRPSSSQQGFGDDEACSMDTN
Method in brief: as §1

Measured: log2 ratio of Biotin-Ahx-Ub-VS probe labelling

Chain of USP34 (Q70CQ2 whole entry, the tested form may be a part): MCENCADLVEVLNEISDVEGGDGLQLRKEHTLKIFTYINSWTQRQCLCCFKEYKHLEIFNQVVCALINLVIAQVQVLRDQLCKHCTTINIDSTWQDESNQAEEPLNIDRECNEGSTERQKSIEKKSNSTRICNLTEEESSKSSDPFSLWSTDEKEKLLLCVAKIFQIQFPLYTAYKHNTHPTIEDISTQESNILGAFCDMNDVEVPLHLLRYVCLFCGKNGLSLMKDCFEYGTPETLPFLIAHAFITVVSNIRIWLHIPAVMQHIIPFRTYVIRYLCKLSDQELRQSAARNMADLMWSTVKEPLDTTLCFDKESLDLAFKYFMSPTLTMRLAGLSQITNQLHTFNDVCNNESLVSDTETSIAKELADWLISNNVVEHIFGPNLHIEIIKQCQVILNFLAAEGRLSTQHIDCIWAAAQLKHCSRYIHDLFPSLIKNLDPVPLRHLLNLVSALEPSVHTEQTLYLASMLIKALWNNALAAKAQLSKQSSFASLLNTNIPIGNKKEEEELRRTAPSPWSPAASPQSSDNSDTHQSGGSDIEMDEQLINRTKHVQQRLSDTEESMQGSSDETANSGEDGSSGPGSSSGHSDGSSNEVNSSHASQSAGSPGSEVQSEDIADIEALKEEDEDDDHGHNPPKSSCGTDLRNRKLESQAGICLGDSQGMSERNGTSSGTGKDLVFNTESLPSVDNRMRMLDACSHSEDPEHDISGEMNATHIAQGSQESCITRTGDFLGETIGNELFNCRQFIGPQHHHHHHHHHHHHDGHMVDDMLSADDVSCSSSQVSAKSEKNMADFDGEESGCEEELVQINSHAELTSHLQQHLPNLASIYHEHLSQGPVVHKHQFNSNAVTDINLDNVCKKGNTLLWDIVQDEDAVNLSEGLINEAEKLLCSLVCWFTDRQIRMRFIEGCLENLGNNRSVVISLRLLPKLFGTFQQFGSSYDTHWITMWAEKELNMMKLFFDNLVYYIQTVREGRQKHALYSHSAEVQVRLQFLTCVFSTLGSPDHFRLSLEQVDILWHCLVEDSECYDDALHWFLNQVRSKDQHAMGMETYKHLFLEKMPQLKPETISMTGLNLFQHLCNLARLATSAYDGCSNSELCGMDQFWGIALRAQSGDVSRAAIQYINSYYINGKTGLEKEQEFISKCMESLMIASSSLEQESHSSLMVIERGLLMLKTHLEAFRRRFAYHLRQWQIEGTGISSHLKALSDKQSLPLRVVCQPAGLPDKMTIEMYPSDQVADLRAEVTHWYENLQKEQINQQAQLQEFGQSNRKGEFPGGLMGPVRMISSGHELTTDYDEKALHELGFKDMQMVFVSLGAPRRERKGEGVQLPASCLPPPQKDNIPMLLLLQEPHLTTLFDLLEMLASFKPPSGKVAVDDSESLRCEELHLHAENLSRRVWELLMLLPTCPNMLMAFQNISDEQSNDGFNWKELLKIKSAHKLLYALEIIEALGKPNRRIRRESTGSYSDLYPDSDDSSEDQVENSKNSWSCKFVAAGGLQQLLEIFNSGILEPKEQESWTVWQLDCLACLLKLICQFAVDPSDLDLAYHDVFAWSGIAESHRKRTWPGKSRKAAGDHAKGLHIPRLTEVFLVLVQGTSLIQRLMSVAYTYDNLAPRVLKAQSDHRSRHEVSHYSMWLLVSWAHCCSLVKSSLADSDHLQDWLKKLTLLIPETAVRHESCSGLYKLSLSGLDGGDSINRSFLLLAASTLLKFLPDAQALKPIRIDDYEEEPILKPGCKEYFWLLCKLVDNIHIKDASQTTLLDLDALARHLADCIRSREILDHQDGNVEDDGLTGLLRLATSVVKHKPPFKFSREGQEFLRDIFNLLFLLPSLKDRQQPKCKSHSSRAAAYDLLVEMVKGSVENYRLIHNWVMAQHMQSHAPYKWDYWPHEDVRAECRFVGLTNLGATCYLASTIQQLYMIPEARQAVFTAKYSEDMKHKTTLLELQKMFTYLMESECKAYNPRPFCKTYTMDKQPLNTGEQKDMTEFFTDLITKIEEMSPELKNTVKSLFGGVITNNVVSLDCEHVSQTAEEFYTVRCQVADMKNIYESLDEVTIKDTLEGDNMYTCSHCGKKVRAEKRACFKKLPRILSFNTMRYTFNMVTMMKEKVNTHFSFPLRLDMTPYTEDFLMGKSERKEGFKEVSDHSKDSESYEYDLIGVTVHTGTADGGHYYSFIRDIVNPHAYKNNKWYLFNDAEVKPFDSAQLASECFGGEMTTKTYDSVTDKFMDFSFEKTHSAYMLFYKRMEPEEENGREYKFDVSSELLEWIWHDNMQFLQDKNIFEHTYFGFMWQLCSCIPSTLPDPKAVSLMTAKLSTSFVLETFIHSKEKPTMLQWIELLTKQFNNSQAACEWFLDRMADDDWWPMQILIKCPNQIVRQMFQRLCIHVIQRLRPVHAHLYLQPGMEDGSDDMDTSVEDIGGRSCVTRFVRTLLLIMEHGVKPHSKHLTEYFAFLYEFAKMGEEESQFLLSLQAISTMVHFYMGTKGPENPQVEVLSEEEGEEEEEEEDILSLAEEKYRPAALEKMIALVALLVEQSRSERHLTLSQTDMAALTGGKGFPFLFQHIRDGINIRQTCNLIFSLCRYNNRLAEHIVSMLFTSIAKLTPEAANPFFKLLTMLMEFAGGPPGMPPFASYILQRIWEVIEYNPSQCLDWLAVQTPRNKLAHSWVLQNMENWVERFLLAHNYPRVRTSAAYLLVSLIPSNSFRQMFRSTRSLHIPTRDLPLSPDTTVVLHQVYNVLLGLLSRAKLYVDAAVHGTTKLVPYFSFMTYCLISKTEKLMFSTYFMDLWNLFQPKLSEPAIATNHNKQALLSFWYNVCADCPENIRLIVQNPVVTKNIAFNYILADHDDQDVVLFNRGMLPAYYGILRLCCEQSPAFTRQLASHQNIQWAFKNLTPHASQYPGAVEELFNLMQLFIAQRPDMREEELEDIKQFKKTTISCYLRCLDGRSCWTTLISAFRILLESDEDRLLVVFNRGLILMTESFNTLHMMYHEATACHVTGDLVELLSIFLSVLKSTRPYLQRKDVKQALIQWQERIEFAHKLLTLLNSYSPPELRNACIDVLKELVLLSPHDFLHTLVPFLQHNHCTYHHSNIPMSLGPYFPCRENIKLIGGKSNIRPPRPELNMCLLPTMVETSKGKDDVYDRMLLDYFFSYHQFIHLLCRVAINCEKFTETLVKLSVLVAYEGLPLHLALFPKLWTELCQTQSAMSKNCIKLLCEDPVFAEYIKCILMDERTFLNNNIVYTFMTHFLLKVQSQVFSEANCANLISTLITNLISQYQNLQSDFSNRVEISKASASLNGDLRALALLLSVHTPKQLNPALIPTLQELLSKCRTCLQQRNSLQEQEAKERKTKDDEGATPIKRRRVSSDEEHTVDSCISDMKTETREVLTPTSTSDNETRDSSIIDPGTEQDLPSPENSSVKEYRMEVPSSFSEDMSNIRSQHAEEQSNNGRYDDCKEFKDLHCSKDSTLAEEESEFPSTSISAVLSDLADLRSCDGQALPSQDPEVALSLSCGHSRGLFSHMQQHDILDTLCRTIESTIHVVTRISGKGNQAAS

O=C(CCl)N1CCOC2(CCC2)C1
inactive: [1] 0.118 | [2] 0.102 | [3] 0.253 | [4] 0.11 | [5] -0.266
